# DENV2 CPE rescue – protects cells from dengue virus 2 cytopathic effect; DENV2-infected cells, cytopathic effect rescue, plate reader; CPE inhibition, % at 9.99 µM; 350,000 compounds, 1.7% hits; AID 651640; in the data active = CPE inhibition above about 20%, passing the limit was not always enough; inconclusive = no clear call, values can overlap the other calls; tested in BHK-21 cells;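 also: 0% = median of neutral control wells and 100% = median of positive control wells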
# FGF22 binding – binders of recombinant human FGF22 by thermal shift; SYPRO orange fluorescence; percent of sucrose octasulfate shift, DMSO zero; 340,000 compounds, 1.5% hits; activity (Tm shift, normalised), % at 9.99 µM; Q9HCT0;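 active = mean Tm shift, scaled 0 neutral to 100 positive control, at about 1.3% or above, every replicate too, limit read from the data; inconclusive = no clear call, values can overlap the other calls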
# Target sequence (Q9HCT0 whole entry, looked up): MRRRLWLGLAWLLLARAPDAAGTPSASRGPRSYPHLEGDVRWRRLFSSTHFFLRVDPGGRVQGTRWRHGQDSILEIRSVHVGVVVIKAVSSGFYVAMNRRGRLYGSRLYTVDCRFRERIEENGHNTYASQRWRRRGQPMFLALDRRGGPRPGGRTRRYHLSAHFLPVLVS
# AF4-AF9 inh – MLL-AF4/AF9 protein interaction inhibition | P42568 | AlphaScreen, biotin-AF4 peptide binding to FLAG-AF9 | inhibition, % at 10 µM | 350,000 compounds, 0.47% hits | AID 651704;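 active = every replicate reaching a set inhibition limit, whatever the replicate mean, cut at about 25% in these data; inconclusive = mean inhibition reaches that limit but some replicates miss it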;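 also: 0% = plate neutral control median and 100% = total signal loss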
# RAD52 inh – RAD52 (human) annealing inhibition. P43351. recombinant RAD52 DNA annealing, FRET fluorescence. inhibition, % at 18.7 µM. 360,000 compounds, 0.46% hits. AID 651710;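 active = every replicate showing at least 50% inhibition; inconclusive = mean inhibition at least 50% but not in every replicate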
# ERAP1 inh – ERAP1 (human) enzyme inhibition; inhibition, % at 10.7 µM; recombinant ERAP1, Leu-AMC fluorescence, 60 min; 340,000 compounds, 0.15% hits; AID 652197;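 active = mean replicate inhibition of at least 30%, or all replicates individually reaching that 30% level; inactive = mean below 30% and not every replicate reaching it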;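 also: 0% = neutral control wells and 100% = L-leucinethiol positive control wells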
# The depositor's hits bear a star; ? = inconclusive; · = no result shown. Shown are actives, neighbours in structure and some others; about 4% of the full set was active somewhere.
SMILES,DENV2 CPE rescue,FGF22 binding,AF4-AF9 inh,RAD52 inh,ERAP1 inh
CCCn1c(-c2ccc[nH]c2=O)nc2cc(C)c(C)cc21,25*,0,-7,11,-6
CC(Sc1nnc(-c2cccnc2)n1C)C(=O)N1CCOCC1 (stereo not drawn),9,0,0,-4,31*
CN1CCCCN2[C@H](CO)[C@@H](c3ccc(-c4ccc(F)cc4)cc3)[C@@H]2C1,61*,1,-3,34,0
CCOc1ccc(-c2cc(N)n(S(=O)(=O)c3ccc(OC)c(OC)c3)n2)cc1,8,0,44*,-16,4
Cc1noc(C)c1S(=O)(=O)Nc1ccc2c(c1)C(=O)N([C@@H](C)CO)C[C@H](C)[C@@H](CN(C)Cc1ccc(C(=O)O)cc1)OCCCC[C@H](C)O2,34*,1,-11,27,-6
C[C@H](CO)N1C[C@H](C)[C@H](CN(C)C(=O)c2cnccn2)Oc2ncc(-c3cccc(F)c3)cc2C1=O,-7,0,-2,4,-2
O=C(Cc1ccc([N+](=O)[O-])cc1)NCc1ccccn1,-9,43*,1,-9,1
COc1ccc(C#Cc2cnc3c(c2)C(=O)N([C@H](C)CO)C[C@H](C)[C@H](CN(C)C(=O)c2ccccc2F)O3)cc1,18,0,-1,11,0
C[C@H](CO)N1C[C@H](C)[C@@H](CN(C)S(=O)(=O)c2cccs2)Oc2ccc(NC(=O)CCCCCC(=O)Nc3ccccc3N)cc2C1=O,25*,0,-4,11,1
COc1ccc(Nc2nnc(-c3ccccc3)c3ccccc23)cc1C(=O)N1CCCCC1,-2,43*,4,13,5
COc1cc(CN2CC3(CN(C(=O)c4ccc5c(c4)OCO5)C3)c3c(n(C)c4cc(OC)ccc34)[C@H]2CO)cc(OC)c1,-13,·,-5,·,·
Cc1[nH]c2ccccc2c1C1=CC(=O)C=CC1=O,3,0,16,-20,78*
C#CCOCCOCCOCCNc1nc(N2CCN(C(=O)Cn3cc(CCO)nn3)CC2)nc(N2CCN(C(=O)[C@H]([C@@H](C)CC)n3cc(CCCCN)nn3)CC2)n1,-11,0,-4,-3,-2
COc1ccc(S(=O)(=O)N[C@H]2CC[C@H](CC(=O)O)O[C@@H]2CO)cc1,-2,0,0,-6,0
C[C@@H]1CN([C@H](C)CO)S(=O)(=O)c2ccc(C3=CCCCC3)cc2O[C@H]1CN(C)Cc1ccccn1,-9,0,14,20,4
CN(c1nc2nonc2nc1NC1CC1)C1CCOC1 (stereo not drawn),1,43*,-2,-21,3
CCOc1cc(C(=O)OCC(=O)Nc2cc(C)on2)ccc1OCC(C)C,-6,44*,0,-22,1
COc1ccc2c3c([nH]c2c1)[C@H](CO)N(Cc1cccc(F)c1)CC31CN(Cc2ccccn2)C1,23*,0,13,-20,-1
CCCNC(=O)[C@H]1[C@H](CO)[C@H]2Cn3c(ccc(-c4ccc(F)cc4)c3=O)[C@H]2N1CC1CC1,1,0,-1,0,0
COc1ccc(/C=C/C(=O)Nc2ccccc2C(=O)NCC(c2ccc(OC)cc2)N(C)C)cc1 (stereo not drawn),1,-1,26*,11,-2
C[C@@H]1CN([C@@H](C)CO)C(=O)c2cc(-c3cncnc3)cnc2O[C@@H]1CN(C)C(=O)Nc1ccc2c(c1)OCO2,-3,0,0,-1,2
O=c1[nH]c(CSc2nnnn2-c2ccccc2)nc2ccccc12,-10,43*,-1,-14,-2
Cc1ccc([C@@H]2CC=C(C(=O)O)[C@H](c3ccc(Br)cc3)N2S(=O)(=O)c2ccc(C)cc2)cc1,4,0,1,-9,·
COc1ccc(S(=O)(=O)Nc2ccc3c(c2)C(=O)N([C@@H](C)CO)C[C@H](C)[C@@H](CN(C)C(=O)C2CCCCC2)OCCCC[C@@H](C)O3)cc1,-14,0,3,3,0
CO[C@@H]1CN(C)C(=O)c2ccc(NS(=O)(=O)c3cccc(F)c3)cc2OC[C@@H](C)N(C(=O)Cc2cccnc2)C[C@H]1C,82*,0,-3,-9,-2
CC(C)(C)OC(=O)N[C@@H]1C=CC(=O)C1,-11,0,-3,-13,2
C[C@@H]1CN([C@H](C)CO)C(=O)c2cccc(NC(=O)c3ccc(-c4nccs4)cc3)c2O[C@@H]1CN(C)S(=O)(=O)c1cn(C)cn1,-7,0,1,16,-1
O=C(C[C@H]1CC[C@H]2[C@@H](COC[C@H](O)CN2CC2CCCC2)O1)NCC1CC1,4,·,-4,-6,-7

# Source: PubChem BioAssay
